# Test results: PubChem BioAssay
# A number with no mark means an inactive call. The rule behind the calls is not given here.
# Target: Pantothenate synthetase (Mycobacterium tuberculosis (strain ATCC 25618 / H37Rv)) (UniProt P9WIL5)
# Assay: Recombinant Mtb pantothenate synthetase (PanC) inhibitors, coupled enzyme, confirmatory (AID 375);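 note: 0% = full reaction with vehicle and 100% = no enzyme background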
# Conditions: coupled enzyme assay; at 10 µM, active compounds read high
# Sequence of Pantothenate synthetase (Mycobacterium tuberculosis (strain ATCC 25618 / H37Rv)) (P9WIL5 whole entry, looked up): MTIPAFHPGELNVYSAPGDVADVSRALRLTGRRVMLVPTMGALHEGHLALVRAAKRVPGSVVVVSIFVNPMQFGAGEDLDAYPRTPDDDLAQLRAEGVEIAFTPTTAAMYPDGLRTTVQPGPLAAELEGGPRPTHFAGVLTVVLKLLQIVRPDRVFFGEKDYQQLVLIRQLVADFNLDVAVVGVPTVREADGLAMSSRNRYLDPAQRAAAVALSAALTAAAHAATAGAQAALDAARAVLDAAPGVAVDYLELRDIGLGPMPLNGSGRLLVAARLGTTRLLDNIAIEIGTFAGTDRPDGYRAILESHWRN
row,SMILES,inhibition [%]
1,CCCn1c(=O)c2ccccc2n2c(SCc3cc(=O)n4ccsc4n3)nnc12,0
2,Cc1ccc(C)c(N2CCN(CCCNC(=O)Cn3cc4c(n3)CCC(C)C4)CC2)c1 (stereo not given),8
3,c1ccc2c(c1)nc(NCCN1CCOCC1)c1nncn12,2
4,Cn1c(=O)oc2cc(S(=O)(=O)N3CCC(C(=O)Nc4ccc(OC(F)(F)F)cc4)CC3)ccc21,0
5,CCOC(=O)N1CCN(C(=O)CSc2nnc(-c3cccc(Cl)c3)o2)CC1,0
6,O=C1CCc2nc3sc4c(c3c(=O)n2N1)CCCC4,0
7,CCN(CC)CCNC(=O)c1ccc(N)cc1,0
8,O=C(NCc1ccc2c(c1)OCO2)c1cccc2c1C(=O)N(C1CCCCC1)C2,5
9,CCOC(=O)c1ccc(NS(=O)C23CC4CC(CC(C4)C2)C3)cc1 (stereo not given),8
10,CCc1ccc(NC(=O)CS(=O)CC(=O)NCC2OCCc3ccccc32)cc1 (stereo not given),0
11,COc1ccc(N2CCN(c3ccc(N)cc3C#N)CC2)cc1,7
12,CCCN(CCC)C(=O)CC(c1ccc(F)cc1)c1ccco1 (stereo not given),1
13,CC1=C(C)C(=O)C(CCCCC#CCCCC#CCO)=C(C)C1=O,6
14,Cc1nnc(N(C)C(=O)c2cccnc2)s1,0
15,COc1ccc(C(=O)Cn2nnc(-c3cccs3)n2)cc1,0
16,COc1cccc(-n2c(SCC(=O)OC(C)C)nnc2-c2cccnc2)c1,2
17,Cc1c(NC(=O)c2cnn3c2NC(c2ccco2)CC3C(F)(F)F)c(=O)n(-c2ccccc2)n1C (stereo not given),9
18,CCCCC(NC(C)=O)c1nc2ccccc2n1CCC (stereo not given),0
19,Cc1ccc(S(=O)(=O)N2CCOCC(=O)NCCOCCNC(=O)COCC2)cc1,0
20,CC(C)CNC(=O)c1ccccc1NC(=O)c1ccc(CN2CCOCC2)cc1,3

row,SMILES,inhibition [%]
1,COc1ccc(OC)c(NC(=O)Cc2coc3ccc(C)cc23)c1,6
2,OC[C@H]1O[C@@H](n2cnc3c(Nc4ccccc4)ncnc32)[C@H](O)[C@@H]1O,1
3,CCC1(C)Cc2c(C#N)c(N)n(-c3ccccc3)c(=O)c2CO1 (stereo not given),0
4,CCOc1ccccc1C(=O)Nc1nnc(CC)s1,0
5,Cc1c(NC(=O)C(C)Oc2ncnc3ccccc23)c(=O)n(-c2ccccc2)n1C (stereo not given),0
6,CC(=O)[C@H]1CC[C@H]2[C@@H]3CCC4=CC(=O)CC[C@]4(C)[C@H]3[C@H](O)C[C@]12C,0
7,Nc1ccc(S(=O)(=O)Nc2ncccn2)cc1,6
8,Nn1c(SCC(=O)Nc2ccccc2)nnc1-c1cccnc1,0
9,Cc1ncc([N+](=O)[O-])n1CC(O)CCl (stereo not given),0
10,Cc1ccc(C2c3c(oc4ccccc4c3=O)C(=O)N2c2nnc(C(C)C)s2)o1 (stereo not given),7
11,Cc1cc2c(=O)n(Cc3ccco3)c(SCC(=O)NCc3ccco3)nc2s1,3
12,Cc1cc(C)nc(N2CCC(C(=O)NCc3cccc(C(F)(F)F)c3)CC2)n1,3
13,CC(C)Cc1cc(C(=O)Nc2c(F)cc(F)cc2Br)no1,0
14,CCOc1ccc(NC(=O)CSc2nnnn2CC(=O)O)cc1,0
15,Cc1cc(CN2CCN(CCC#N)CC2)c(O)c(C2(C)CCCCC2)c1,0
16,Cc1cc(C)c2cc3c(ccn3C3OC[C@H](O)[C@H](O)[C@H]3O)cc2n1 (stereo not given in full),4
17,O=C(c1ccc2nc(N3CCOCC3)sc2c1)N1CCCC1,13
18,COc1cc(C)nc(OCCNC(=O)COc2ccc(Cl)cc2C)n1,5
19,Cc1cc(C(N)=O)c2cc(Br)ccc2n1,10
20,CCC12CN3CC(CC)(CN(C1)C3c1ccc(OC(C)C)cc1)C2=O (stereo not given),9
